In PubChem BioAssay (NCATS):
Results filed as inconclusive are left out. Calls of active or inactive are those of the source. Unless noted, calls come from the whole dose curve; as a rule, active = well fitted curve in either direction with a large enough effect (not every such curve was filed as active); inconclusive = small, poorly fitted or top-dose-only effect, or another doubt; inactive = flat fitted curve, though single readings scatter.

How the values were obtained:
[1] = molecular target: Lysosomal acid glucosylceramidase (Homo sapiens) (UniProt P04062); experiment: Glucocerebrosidase-p2 (AID 348; in the data active = potency below about 10 µM; note: potency is the fitted concentration of half-maximal effect); conditions: purified GBA, blue fluorogenic substrate, 40 min
Procedure, shortened: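 Compounds titrated from 0.6 nM upwards against 0.2 nM enzyme in pH 5.9 citric acid/KH2PO4, taurocholate, tween-20; blue fluorogenic substrate 80 uM, 40 min room temperature, stopped and read Ex 365/Em 440 for AC50.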

[2] = AP1 Signaling Pathway (AID 357); conditions: ME-180 AP-1-bla reporter, EGF-induced, beta-lactamase ratio, 5 h; at 7.69 µM (top of the series) unless noted;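 note: ME-180 reporter cells stimulated with EGF at its EC50 level; % is set by controls: 0 for no effect and ±100 for the full control effect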
Procedure, shortened: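 Modulation of EGF-driven AP-1 transcription was assessed with a beta-lactamase reporter in ME-180 cells. Compound and EC50 EGF were co-incubated 5 hours at 37 °C before 2.5-hour CCF4 loading at room temperature and dual-emission reading.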

[3] = molecular target: Cytochrome P450 1A2 (Homo sapiens) (UniProt P05177); experiment: p450-cyp1a2 (AID 410; calls by dose curve; note: potency is the fitted concentration of half-maximal effect;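 for activity change, negative = inhibition: -100% = full effect of reference inhibitor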); conditions: recombinant CYP1A2, luciferin-ME demethylation, luminescence; series mostly up to 57 µM
Procedure, shortened: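 Inhibition was calculated relative to 57 uM furafylline (full inhibition). The reaction used human CYP1A2 at 20nM with Luciferin-ME at its Km, 100uM, driven by an NADPH-regenerating system for 60 min at room temperature.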

[4] = NFAT Signaling Pathway (AID 444); conditions: Jurkat NFAT-bla M1, carbachol, beta-lactamase ratio, 5 h; at 7.69 µM (top of the series) unless noted;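 note: carbachol stimulus at about its EC50 of 1 µM final; % is set by controls: 0 for no effect and ±100 for the full control effect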
Procedure, shortened: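 Jurkat cells with NFAT-driven β-lactamase reporter and co-expressed M1 receptor, stimulated with carbachol (final 1 uM, ~EC50), compound titration, 5 h at 37 °C. CCF4 loaded 1 h at RT; 460/530 nm ratio gave %activity and AC50.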

[5] = Stat Signaling Pathway (AID 446); conditions: ME-180 SIE beta-lactamase reporter, IL-6 stimulated, 5 h; at 7.69 µM (top of the series) unless noted;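 note: ME-180 cervical cancer cells given 40 pM IL-6 alongside compound; SIE-controlled beta-lactamase reporter measured as 460/530 nm FRET emission ratio; % is set by controls: 0 for no effect and ±100 for the full control effect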
Procedure, shortened: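 Reporter line: ME-180 cervical carcinoma, SIE-beta-lactamase. Treatment: compound with 40 pM IL-6, 5 hrs, 37 C, in low-serum OPTI-MEM with 10 mM HEPES pH 7.3. Detection: 460/530 nm fluorescence.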

[6] = molecular target: Glucocorticoid receptor (Homo sapiens) (UniProt P04150); experiment: GR-EFC Redistribution (AID 451; calls by dose curve; note: potency is the fitted concentration of half-maximal effect); conditions: CHO-K1 GR-EFC translocation, beta-gal luminescence, 2 h
Procedure, shortened: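 CHO-K1 cells expressing nuclear EA and GR-ED fragments of b-gal; compounds titrated up to 46 uM final, 2 h at 37 C. GR nuclear translocation read as complemented b-gal luminescence after 1 h RT detection.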

[7] = molecular target: Mitogen-activated protein kinase 10 (Mus musculus) (UniProt Q61831); experiment: JNK3 AlphaScreen Assay (AID 530); conditions: JNK3 lysate, c-Jun phosphorylation; series mostly up to 57.1 µM;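 note: kinase came from lysate of stimulated human HepG2 cells; signal reports phosphorylation of biotinylated GST-cJun 1-79 at Ser73 with 10 µM ATP; % is set by controls: 0 for no effect and ±100 for the full control effect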
Procedure, shortened: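 qHTS format: compounds tested as titrations against IL-1beta/TNF-alpha-activated HepG2 lysate JNK3 with biotin-GST-cJun substrate and 10 uM ATP at room temperature. Loss of anti-phospho-cJun AlphaScreen signal indicates inhibition.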

[8] = molecular target: 3',5'-cyclic-AMP phosphodiesterase 4B (Homo sapiens) (UniProt Q07343); experiment: qHTS Assay for Inhibitors of PDE-IV (AID 607; active = well fitted activation curve with a large enough effect in the main read-out, with a control signal flat, not every such curve was filed as active; note: % of control where 0% means no effect); conditions: HEK293 ACTOne CNG channel cells, membrane potential fluorescence; series mostly up to 22.9 µM
Procedure, shortened: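 Cell-based read-out of cAMP via a modified cyclic nucleotide-gated channel and membrane potential dye (535/590 nm) in HEK293 cells expressing PDE4 endogenously. Compounds tested up to 22.9 uM final; 100 uM RO 20-1724 reference.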

[9] = molecular target: Cytochrome P450 3A4 (Homo sapiens) (UniProt P08684); experiment: qHTS Assay for Activators of Cytochrome P450 3A4 (AID 885; active = well fitted curve in the direction sought with a large enough effect; an effect the other way counts as inactive or inconclusive; note: nearly all actives have a fitted effect of over 65% in size; note: potency is the fitted concentration of half-maximal effect); conditions: recombinant CYP3A4, Luciferin-PPXE luminescence, 60 min; series mostly up to 57.1 µM
Procedure, shortened: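 Signal was normalized against complete inhibition by 57 uM ketoconazole. The reaction used 20nM CYP3A4 with 25uM Luciferin-PPXE, 10-min compound preincubation and a 60-min NADPH-supported step at RT.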

[10] = molecular target: Cytochrome P450 2D6 (Homo sapiens) (UniProt P10635); experiment: qHTS Assay for Inhibitors and Substrates of Cytochrome P450 2D6 (AID 891; active = well fitted curve in the direction sought with a large enough effect; an effect the other way counts as inactive or inconclusive; note: potency is the fitted concentration of half-maximal effect; nearly all actives have a fitted effect of over 60% in size); conditions: recombinant CYP2D6, luciferin-ME EGE luminescence; series mostly up to 57.1 µM
Procedure, shortened: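 Human CYP2D6 (5 nM) with 30 uM Luciferin-ME EGE (at Km) in 100 mM KPO4, compound preincubated 10 min, then NADPH regeneration system for 60 min at room temperature. Luciferin read by luminescence; normalized to 1.43 uM quinidine.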

[11] = qHTS Assay for Lipid Storage Modulators (AID 1519; calls by dose curve); conditions: Drosophila S3 cells, BODIPY lipid droplet/cell ratio, laser cytometry, cells loaded with oleic acid; for activity change, negative = inhibition: at 57.5 µM (top of the series)
Procedure, shortened: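 Cells seeded at 5,000 per well were treated with compounds over a concentration series and loaded with oleic acid (400 uM, as added). Lipid droplet fluorescence (488 nm excitation, 500-530 nm channel) was read by laser-scanning cytometry and normalized to 20 uM Triacsin C.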

[12] = Primary qHTS for small molecule stabilizers of the endoplasmic reticulum resident proteome: Secreted ER Calcium Modulated Protein (SERCaMP) assay (AID 1508630; active = well fitted curve in the direction sought with a large enough effect; an effect the other way counts as inactive or inconclusive; note: % is set by controls: 0 for no effect and ±100 for the full control effect); conditions: SH-SY5Y GLuc-SERCaMP (Gaussia luciferase released on ER calcium loss) secretion, thapsigargin, luminescence; series mostly up to 38.4 µM
Procedure, shortened: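 GLuc-SERCaMP-expressing SH-SY5Y cells, pretreated 16 h with compound, are challenged with thapsigargin to empty ER calcium stores; after 4 h, coelenterazine is added directly to the medium and luminescence is imaged.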

[13] = molecular target: Cytochrome P450 2C19 (Homo sapiens) (UniProt P33261); experiment: qHTS Assay for Inhibitors and Substrates of Cytochrome P450 2C19 (AID 899; active = well fitted curve in the direction sought with a large enough effect; an effect the other way counts as inactive or inconclusive; note: potency is the fitted concentration of half-maximal effect; nearly all actives have a fitted effect of over 60% in size); conditions: recombinant CYP2C19, luciferin-H EGE luminescence; series mostly up to 57.1 µM
Procedure, shortened: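 Signal comes from luciferase acting on luciferin released by CYP2C19-mediated hydroxylation of Luciferin-H EGE, 10uM (KM). Assay mix: 5nM enzyme, 50mM KPO4; 60 min at 37C with NADPH regeneration. Data normalized against 57uM ketoconazole.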

[14] = measured here: cell count channel max response
[15] = measured here: lipid channel max response

Lysosomal acid glucosylceramidase (Homo sapiens), sequence (P04062 whole entry, looked up): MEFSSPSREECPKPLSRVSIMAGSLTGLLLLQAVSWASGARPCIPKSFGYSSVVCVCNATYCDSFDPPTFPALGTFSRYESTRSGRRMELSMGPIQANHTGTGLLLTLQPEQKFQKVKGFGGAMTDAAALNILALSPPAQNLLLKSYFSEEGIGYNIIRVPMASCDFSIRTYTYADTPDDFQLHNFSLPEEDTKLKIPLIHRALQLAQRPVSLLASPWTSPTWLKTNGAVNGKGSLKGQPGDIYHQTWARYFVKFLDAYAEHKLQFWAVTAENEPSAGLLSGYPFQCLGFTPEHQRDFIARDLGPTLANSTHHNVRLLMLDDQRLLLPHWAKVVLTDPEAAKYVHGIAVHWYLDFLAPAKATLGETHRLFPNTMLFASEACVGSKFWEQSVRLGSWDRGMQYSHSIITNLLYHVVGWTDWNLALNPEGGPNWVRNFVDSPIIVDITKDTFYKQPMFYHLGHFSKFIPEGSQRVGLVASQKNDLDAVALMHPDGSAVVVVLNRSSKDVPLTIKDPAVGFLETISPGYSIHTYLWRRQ
Glucocorticoid receptor (Homo sapiens), sequence (P04150 whole entry, looked up, the tested form may be a part): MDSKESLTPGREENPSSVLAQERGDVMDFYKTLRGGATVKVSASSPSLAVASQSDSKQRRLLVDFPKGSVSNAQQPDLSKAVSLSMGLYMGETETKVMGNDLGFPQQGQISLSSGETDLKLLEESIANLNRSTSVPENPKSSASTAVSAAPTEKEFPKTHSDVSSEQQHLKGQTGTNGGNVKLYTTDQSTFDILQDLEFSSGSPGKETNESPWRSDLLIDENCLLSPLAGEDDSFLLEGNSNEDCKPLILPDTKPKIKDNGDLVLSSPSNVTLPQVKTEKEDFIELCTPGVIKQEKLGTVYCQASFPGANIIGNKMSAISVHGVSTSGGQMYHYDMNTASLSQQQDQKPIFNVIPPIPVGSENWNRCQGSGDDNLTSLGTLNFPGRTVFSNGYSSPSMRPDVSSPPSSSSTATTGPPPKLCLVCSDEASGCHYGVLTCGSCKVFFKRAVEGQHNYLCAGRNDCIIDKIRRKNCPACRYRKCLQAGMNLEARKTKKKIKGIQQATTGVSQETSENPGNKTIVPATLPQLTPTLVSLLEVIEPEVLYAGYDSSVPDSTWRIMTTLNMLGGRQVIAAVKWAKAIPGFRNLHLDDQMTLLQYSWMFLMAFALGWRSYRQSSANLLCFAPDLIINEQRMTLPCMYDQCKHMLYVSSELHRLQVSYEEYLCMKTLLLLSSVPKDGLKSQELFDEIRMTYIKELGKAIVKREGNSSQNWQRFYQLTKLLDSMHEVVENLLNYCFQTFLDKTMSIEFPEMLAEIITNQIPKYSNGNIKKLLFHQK
Cytochrome P450 3A4 (Homo sapiens), sequence (P08684 whole entry, looked up): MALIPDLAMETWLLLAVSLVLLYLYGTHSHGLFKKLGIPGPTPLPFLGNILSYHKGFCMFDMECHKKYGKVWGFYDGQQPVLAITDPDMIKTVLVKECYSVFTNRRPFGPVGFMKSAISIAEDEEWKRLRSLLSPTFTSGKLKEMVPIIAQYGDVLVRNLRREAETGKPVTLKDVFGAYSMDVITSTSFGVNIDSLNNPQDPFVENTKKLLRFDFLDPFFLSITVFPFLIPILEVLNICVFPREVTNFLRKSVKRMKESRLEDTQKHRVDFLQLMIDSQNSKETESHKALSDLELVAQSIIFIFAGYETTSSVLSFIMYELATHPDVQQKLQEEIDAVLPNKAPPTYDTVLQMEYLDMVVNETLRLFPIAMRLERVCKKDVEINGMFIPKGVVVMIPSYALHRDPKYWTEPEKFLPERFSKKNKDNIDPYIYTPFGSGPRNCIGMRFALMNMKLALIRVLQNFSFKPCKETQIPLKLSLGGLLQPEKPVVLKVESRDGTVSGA
3',5'-cyclic-AMP phosphodiesterase 4B (Homo sapiens), sequence (Q07343 whole entry, looked up): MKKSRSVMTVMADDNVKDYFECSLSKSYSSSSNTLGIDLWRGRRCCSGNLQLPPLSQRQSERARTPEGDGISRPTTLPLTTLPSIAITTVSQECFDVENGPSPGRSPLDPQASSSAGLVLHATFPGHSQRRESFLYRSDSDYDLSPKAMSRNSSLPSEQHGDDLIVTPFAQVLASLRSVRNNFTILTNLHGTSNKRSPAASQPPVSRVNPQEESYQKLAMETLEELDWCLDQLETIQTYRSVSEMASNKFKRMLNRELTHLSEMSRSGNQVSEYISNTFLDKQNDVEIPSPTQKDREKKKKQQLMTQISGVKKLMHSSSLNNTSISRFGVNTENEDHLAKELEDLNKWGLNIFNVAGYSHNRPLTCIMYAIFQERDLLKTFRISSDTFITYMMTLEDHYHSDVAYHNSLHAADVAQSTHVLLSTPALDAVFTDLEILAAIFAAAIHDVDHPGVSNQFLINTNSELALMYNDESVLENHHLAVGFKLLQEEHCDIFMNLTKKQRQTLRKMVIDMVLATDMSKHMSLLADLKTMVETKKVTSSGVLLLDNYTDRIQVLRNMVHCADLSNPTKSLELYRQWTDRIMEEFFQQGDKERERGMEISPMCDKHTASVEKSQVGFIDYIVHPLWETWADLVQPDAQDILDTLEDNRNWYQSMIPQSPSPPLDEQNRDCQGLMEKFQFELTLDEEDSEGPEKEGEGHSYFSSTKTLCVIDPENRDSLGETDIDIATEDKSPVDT
Cytochrome P450 1A2 (Homo sapiens), sequence (P05177 whole entry, looked up): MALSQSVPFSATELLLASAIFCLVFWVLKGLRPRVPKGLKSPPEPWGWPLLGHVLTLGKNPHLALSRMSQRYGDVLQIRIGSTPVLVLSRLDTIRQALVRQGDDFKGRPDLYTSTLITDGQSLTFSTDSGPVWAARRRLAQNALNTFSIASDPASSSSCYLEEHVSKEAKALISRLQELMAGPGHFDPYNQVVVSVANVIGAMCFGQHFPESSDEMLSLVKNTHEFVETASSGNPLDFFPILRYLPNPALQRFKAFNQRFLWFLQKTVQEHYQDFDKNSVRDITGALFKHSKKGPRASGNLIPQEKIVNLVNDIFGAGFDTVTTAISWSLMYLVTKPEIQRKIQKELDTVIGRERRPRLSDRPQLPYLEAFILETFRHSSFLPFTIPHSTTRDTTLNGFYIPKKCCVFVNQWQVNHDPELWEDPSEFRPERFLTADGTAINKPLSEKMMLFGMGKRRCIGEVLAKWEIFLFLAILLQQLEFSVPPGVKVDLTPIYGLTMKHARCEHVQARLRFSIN
Cytochrome P450 2C19 (Homo sapiens), sequence (P33261 whole entry, looked up): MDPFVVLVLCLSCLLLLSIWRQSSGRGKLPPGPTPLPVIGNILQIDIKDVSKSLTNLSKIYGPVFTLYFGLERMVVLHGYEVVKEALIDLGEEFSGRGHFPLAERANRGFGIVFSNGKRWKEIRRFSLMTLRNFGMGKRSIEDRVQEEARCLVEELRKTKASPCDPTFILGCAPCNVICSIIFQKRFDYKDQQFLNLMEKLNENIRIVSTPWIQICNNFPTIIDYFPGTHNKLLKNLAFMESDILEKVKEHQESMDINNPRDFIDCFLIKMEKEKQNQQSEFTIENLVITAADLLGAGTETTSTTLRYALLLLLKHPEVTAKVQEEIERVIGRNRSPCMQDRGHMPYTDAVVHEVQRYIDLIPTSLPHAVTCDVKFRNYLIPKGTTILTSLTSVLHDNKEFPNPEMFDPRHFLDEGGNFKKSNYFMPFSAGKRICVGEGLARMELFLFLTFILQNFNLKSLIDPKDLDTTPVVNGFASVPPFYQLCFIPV
Cytochrome P450 2D6 (Homo sapiens), sequence (P10635 whole entry, looked up): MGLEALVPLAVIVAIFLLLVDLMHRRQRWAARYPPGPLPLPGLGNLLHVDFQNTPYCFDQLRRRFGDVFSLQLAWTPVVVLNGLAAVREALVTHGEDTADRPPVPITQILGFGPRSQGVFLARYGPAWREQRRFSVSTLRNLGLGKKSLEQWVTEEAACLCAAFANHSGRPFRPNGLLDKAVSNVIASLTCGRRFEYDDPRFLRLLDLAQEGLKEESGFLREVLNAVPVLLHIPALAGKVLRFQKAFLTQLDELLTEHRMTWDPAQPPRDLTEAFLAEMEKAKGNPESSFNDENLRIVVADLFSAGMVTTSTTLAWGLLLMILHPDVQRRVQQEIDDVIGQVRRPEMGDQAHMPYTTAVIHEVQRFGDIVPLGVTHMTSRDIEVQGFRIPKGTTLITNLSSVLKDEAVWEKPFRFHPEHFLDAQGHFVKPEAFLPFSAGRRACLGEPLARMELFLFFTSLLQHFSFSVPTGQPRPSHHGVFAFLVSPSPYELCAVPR

O=C(c1ccco1)N1CCC2(CC1)CN(C(c1ccccc1)c1ccccc1)C2
9.48%: max response [11, 15]
active: Potency [9] 10 µM | Potency [10] 1.26 µM
inactive: Potency [1] > 11.4 µM | activity change, negative = inhibition [2] -3.72% | Potency [3] | activity change, negative = inhibition [4] 11% | activity, negative = inhibition [5] -4.65% | Potency [6] > 46 µM | outcome [7] | Potency [8] | activity change, negative = inhibition [11] 2.1% | Potency [12]
5.15%: max response [11, 14]

COc1ccc(C(=O)N2CCC3(CC2)CN(Cc2ccc(C#N)cc2)C3)cc1
11.7%: max response [11, 15]
13.1%: max response [11, 14]
inactive: Potency [1] > 11.4 µM | activity change, negative = inhibition [2] 11% | Potency [3] | activity change, negative = inhibition [4] -0.922% | activity, negative = inhibition [5] 8.44% | Potency [6] > 46 µM | outcome [7] | Potency [8] | Potency [9] | activity change, negative = inhibition [11] -3% | Potency [12]

O=C(Nc1ccccc1)N1CC[C@@]2(CCCN(C(=O)c3cnccn3)C2)C1
16%: max response [11, 15]
inactive: Potency [1] > 11.4 µM | activity change, negative = inhibition [2] 6.39% | Potency [3] | activity change, negative = inhibition [4] 7.42% | activity, negative = inhibition [5] -0.789% | Potency [6] > 46 µM | outcome [7] | Potency [8] | Potency [9] | activity change, negative = inhibition [11] 1.67% | Potency [12]
12.8%: max response [11, 14]

CC(C)CN1CC[C@@]2(CCCN(C(=O)c3csnn3)C2)C1
inactive: Potency [1] > 11.4 µM | activity change, negative = inhibition [2] -0.149% | Potency [3] | activity change, negative = inhibition [4] -1.84% | activity, negative = inhibition [5] 5.64% | Potency [6] > 46 µM | outcome [7] | Potency [8] | Potency [9] | activity change, negative = inhibition [11] 1.65% | Potency [12]
-1.75%: max response [11, 14]
2.01%: max response [11, 15]

COC(=O)N1CCC2(CCCN(C(=O)Nc3cccc(F)c3)C2)CC1
-0.146%: max response [11, 14]
-17.1%: max response [11, 15]
inactive: Potency [1] > 11.4 µM | activity change, negative = inhibition [2] -3.15% | Potency [3] | activity change, negative = inhibition [4] -20.9% | activity, negative = inhibition [5] -5.21% | Potency [6] > 46 µM | outcome [7] | Potency [8] | Potency [9] | activity change, negative = inhibition [11] -17.4% | Potency [12]

COc1ccc(NC(=O)N2CCCC3(CCN(S(C)(=O)=O)CC3)C2)cc1
-9.3%: max response [11, 14]
-4.34%: max response [11, 15]
inactive: Potency [1] > 11.4 µM | activity change, negative = inhibition [2] -11.2% | Potency [3] | activity change, negative = inhibition [4] 21.9% | activity, negative = inhibition [5] 17.2% | Potency [6] > 46 µM | outcome [7] | Potency [8] | Potency [9] | activity change, negative = inhibition [11] 3.48% | Potency [12]

CN(C)c1ncc2ncc(=O)n(Cc3ccc(F)cc3)c2n1
active: Potency [3] 3.98 µM | Potency [13] 3.16 µM
6.58%: max response [11, 14]
11.9%: max response [11, 15]
inactive: Potency [1] > 11.4 µM | activity change, negative = inhibition [2] -9.88% | activity change, negative = inhibition [4] 4.28% | activity, negative = inhibition [5] -10.9% | Potency [6] > 46 µM | outcome [7] | Potency [8] | Potency [9] | activity change, negative = inhibition [11] 2.54% | Potency [12]
